# What was measured:
# [1] = tested on: MAPK1
# [2] = tested on: MAPK3
# [3] = tested on: MINK1
# [4] = tested on: MELK
# [5] = tested on: MUSK
# [6] = tested on: MAPK15
# [7] = tested on: MEK5
# [8] = tested on: MAPK14
# [9] = tested on: MAPK9
# [10] = tested on: MSK1
# [11] = tested on: MLCK
# [12] = tested on: MAPK7
smiles,measurement,setting,value
Cc1cnc(Nc2ccc(F)cc2Cl)nc1-c1c[nH]c(C(=O)N[C@H](CO)c2cccc(Cl)c2)c1 [Vertex 11e],Kinases covered,[1],MAPK1
same,Kinases covered,[2],MAPK3
Cc1ccc(-c2cc(-c3c[nH]nc3-c3ccccn3)ccn2)cc1 [GW684088],Kinases covered,[3],MINK1
NS(=O)(=O)c1ccc(N/N=C2\C(=O)Nc3ccc(C(=O)NCCc4c[nH]cn4)cc32)cc1 [GW300660X],Kinases covered,[4],MELK
Nc1ncnc2occ(-c3ccc(NC(=O)Nc4cc(C(F)(F)F)ccc4F)cc3)c12 [GW770249X],Kinases covered,[5],MUSK
CCOc1ccc2c(-c3ccnc(Nc4cc(OC)cc(C(F)(F)F)c4)n3)cnn2n1 [GW807982X],Kinases covered,[6],MAPK15
CCCS(=O)(=O)Nc1ccc(F)c(-n2cc(-c3cncc(OC)c3)nn2)c1F [BI00865461],Kinases covered,[7],MEK5
O=C(O)/C=C/C(=O)O.OCCCNc1nccc(-c2c(-c3ccc(F)cc3)nn3cc(C(F)(F)F)ccc23)n1 [GW569293E],Kinases covered,[8],MAPK14
same,Kinases covered,[9],MAPK9
CCn1c(-c2nonc2N)nc2cncc(CNC3CCNCC3)c21 [SB-747651A],Kinases covered,[10],MSK1
Cc1ccc(-n2nc(C(C)(C)C)cc2NC(=O)Nc2ccc(OCCN3CCOCC3)cc2)cc1 [BIRB0876BS],Kinases covered,[8],MAPK14
CNc1nc(Nc2ccc(C(=O)N3CCOCC3)cc2OC)nc2[nH]cc(Cl)c12 [JH-II-127],Kinases covered,[11],MLCK
CCOc1cc(N2CCC(O)CC2)ccc1Nc1ncc2c(n1)N(C)c1ccccc1C(=O)N2C [XMD8-92],Kinases covered,[12],MAPK7

# Source: paper PMC7826789 (International Journal of Molecular Sciences, 2021)
